Measured values reported in ChEMBL document CHEMBL4296182, “CO-ADD screening of NIH NCI Diversity Set V”.
Entries with a potency or affinity are not part of this list.

Each compound was assayed on Cryptococcus neoformans. Conditions: Concentration 20 uM; ASSAY_TEST Inhibition of Fungal Growth; detection method Resazurin; Absorption (OD600-OD570); plate type 384well; NBS; CORNING #3640.

In order of rising Inhibition:
1. Oc1nc2[nH]c(Cl)nc(Cl)c-2n1  -19.04%
2. CCCCCCC(C)OC(=O)c1ccccc1C(=O)O (centres undefined)  -16.02%
3. Cc1ccn2c(C(C)O)nnc2c1 (centres undefined)  -15.94%
4. COc1cccc(/C=C2\CCc3ccccc3C2=O)c1  -15.01%
5. CC(C)COc1nc2c(c(=O)n(C)c(=O)n2C)n1C  -14.97%
6. c1ccc2c(c1)Oc1cccc3cccc-2c13  -13.12%
7. Cc1cc(C)n(C(=N)NC(=O)c2ccccc2)n1  -12%
8. CC(=O)Oc1ccc(OC(C)=O)c2c1CC1(C)OC1(C)C2 (centres undefined)  -11.66%
9. CC(NC(=O)c1ccc(Cl)c(Cl)c1)c1ccc(-c2ccccc2)cc1 (centres undefined)  -10.74%
10. CSc1nc(N)c(C(=O)Nc2ccc([N+](=O)[O-])cc2)s1  -10.16%
11. Nc1ccc(C(=O)Nc2ccc(NC(=O)c3ccco3)c(O)c2)cc1  -8.99%
12. S=C(Sc1ccc(Cl)cc1)Sc1ccc(Cl)cc1  -8.72%
13. CCCCSc1cc(O)nc(N)n1  -8.65%
14. CC(=O)Oc1c(C)c(OC(C)=O)c2c(c1C(C)=O)OC1CC(=O)C(C(C)=O)=C(O)C21C (centres undefined)  -8.61%
15. Cc1c(COC(=O)NC(C)C)c(COC(=O)NC(C)C)c2n1CS(=O)(=O)C2  -8.35%
16. COc1ccc(Nc2cc(Cl)ccc2C(=O)O)cn1  -8%
17. CC(=O)OCCn1c2nc(=O)[nH]c(=O)c-2nc2cc(C)c(C)cc21  -7.97%
18. Cc1nccnc1Sc1ccccc1  -6.77%
19. Oc1cc(CNC2CCCCC2)c(O)cc1CNC1CCCCC1  -6.29%
20. O=C(Nc1ccc(C(=O)O)c(O)c1)c1ccccc1 [BENZOYLPAS]  -5.98%
21. Nc1ncnc(N2CCOCC2)n1  -5.84%
22. Clc1ccc2nc3ccccc3cc2c1  -4.77%
23. CCOc1ccc(NC(=O)c2cc3ccccc3cc2O)cc1  -4.09%
24. O=C(O)c1ccccc1-c1ccccc1C(=O)Nc1ccc2oc(=O)c3ccccc3c2c1  -3.99%
25. O=C1NCN(CCO)CN1  -3.9%
26. O=[N+]([O-])c1ccc(-c2ncc(-c3ccc(Br)cc3)o2)cc1  -3.69%
27. COC(=O)c1c[n+]([O-])ccc1OC  -2.93%
28. NC(CSC1(c2cccc3ccccc23)c2ccccc2-c2ccccc21)C(=O)O (centres undefined)  -2.74%
29. CCN(CC)CCNC(=O)C(Cl)=C1C(Cl)=C(Cl)C(Cl)=C1Cl  -2.01%
30. Cc1cc(O)cc2c1[C@H]1CC[C@]3(C)C(=O)CC[C@H]3[C@@H]1C=C2  -1.77%
31. CC(C)(C)c1ccc(OCC(=O)O)cc1  -1.59%
32. O=C(Nc1ccc2ccccc2c1)c1ccc(Cl)cc1Cl  -1.28%
33. C=CCNC(=S)N1CCN(c2ccccc2Cl)CC1  -0.57%
34. Cc1ccc(/N=N/c2ccc(N)cc2C)c(S(N)(=O)=O)c1  -0.55%
35. COc1cc(/N=N/c2ccccc2C(=O)O)ccc1O  3.74%
36. CN(C)CCCN1c2ccc3ccccc3c2Sc2cccc(Cl)c21  12.55%
37. O=C(c1ccccc1)c1ccc[nH]1  18.91%
38. NC(=O)C1=C(N)c2ccccc2C1c1ccccc1 (centres undefined)  28.25%
39. CN(C)S(=O)(=O)Nc1cccc(Br)c1  43.58%
